Bioassay records deposited in PubChem BioAssay by National Center for Advancing Translational Sciences (NCATS).
Most compounds without a hit are left out; they make up all but 2.3% or so of the library.
Tau fibril FP: qHTS for Inhibitors of Tau Fibril Formation, Fluorescence Polarization. 0.39% of 280,000 active. K18 P301L tau heparin fibrillization, Alexa594 FP, 6 h. Microtubule-associated protein tau (Homo sapiens), P10636. AID 1468, 2008. Potency, µM (doses to about 57.7 µM), for inactives: at the top dose activity, negative = inhibition, most hits filed as inhibitors; further: potency means the concentration at half of the fitted maximal effect; nearly all actives have a fitted effect of over 55% in size
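Quantitative HTS format: compounds meet 15 uM recombinant K18 P301L tau and Alexa 594-tau tracer in 100 mM sodium acetate pH 7; 20 uM heparin triggers fibrillization at 37 C over 6 hr; FP gives the signal.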
Tau fluor counter: Counterscreen qHTS for Inhibitors of Tau Fibril Formation, Fluorescence Polarization. tau K18 P301L Alexa594 fluorescence, heparin fibrillization. Potency, µM (titrated, usually from 57.7 µM), for inactives: top-dose activity change, negative = decrease. 0.93% of 280,000 active. AID 1463, 2008; further: potency means the concentration at half of the fitted maximal effect; nearly all actives have a fitted effect of over 55% in size
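Human K18 P301L tau (15 uM unlabeled plus 0.24 uM Alexa 594-labeled, final) in 100 mM sodium acetate pH 7 was mixed with compound and 20 uM heparin and incubated 6 hr at 37 C.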
Tau fibril ThT: qHTS for Inhibitors of Tau Fibril Formation, Thioflavin T Binding. Microtubule-associated protein tau (Homo sapiens), P10636. recombinant tau K18 P301L (four-repeat tau fragment), heparin-induced fibrillization, ThT fluorescence. Potency, µM (top dose mostly 57.4 µM), without a hit: at the highest dose activity, negative = inhibition, actives largely listed as inhibitors. 2.1% of 270,000 active. AID 1460, 2008; further: potency means the concentration at half of the fitted maximal effect; nearly all actives have a fitted effect of over 55% in size
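In this qHTS, human K18 P301L tau is incubated with compound and heparin for 6 hr at 37 C, and Thioflavin T fluorescence then reports fibril load.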
USP1 inh: Inhibitors of USP1/UAF1: Primary Screen; Ubiquitin carboxyl-terminal hydrolase 1 (Homo sapiens), O94782; recombinant USP1/UAF1, Ub-Rhodamine cleavage fluorescence; Potency, µM (titrated, usually from 57.1 µM), without a hit: at the top dose activity change, negative = inhibition, most hits filed as inhibitors; 0.23% of 390,000 active; further: potency means the concentration at half of the fitted maximal effect; nearly all actives have a fitted effect of over 60% in size
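In this screen, compounds sit with the deubiquitinase complex (1nM) for 15 min at room temperature before Ub-Rho is added at 150nM final. Fluorescence rise is then followed for 6 reads every 60 seconds.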
Coupling enz: qHTS Assay for Inhibitors of Fructose-1,6-bisphosphate Aldolase from Giardia Lamblia: Coupling assay counterscreen. 0.67% of 290,000 active. coupling enzyme system counterscreen, AmpLite Red fluorescence. activity change, negative = inhibition, % at 58.2 µM, hits read low; in the data active means activity change below about -30%
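First, compound is pin-transferred into glyceraldehyde-3-phosphate coupling-enzyme reagent at 57.5 uM final and held 10 min at RT. Next, substrate, coupling system and AmpLite Red are added. After 20 min RT, fluorescence (525/598 nm) is read.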
Starred values were filed as active, the others as inactive; ? = inconclusive; . = no result given; ! = not active in a repeat; [ ] = dose if it differs, or a comment. Unless noted, the call rests on the fitted dose curve; in most records, active means well fitted curve in the direction sought with a large enough effect; inconclusive means small, poorly fitted or top-dose-only effect, or another doubt; inactive means no such curve, though single readings can be large; an effect the other way counts as inactive or inconclusive. On the % scale 0 is the no-effect control and ±100 the full control effect.

SMILES	Tau fibril FP	Tau fluor counter	Tau fibril ThT	USP1 inh	Coupling enz
CC(C)c1ccc(NC2CCCN(C(=O)c3ccoc3)C2)cc1 (centres undefined)	.	.	.	2.7%	0.0
O=C(/C=C\Nc1ccc2c(c1)OCO2)c1cccs1	-5.8%	?	2µM*	-22.6%	-4.9
COC(=O)CCCC1=CC2=C(c3ccccc3)C(=O)C(C)(OC(=O)C3CCCC3)C(=O)C2=CN1C1CCCCC1 (centres undefined)	-6.5%[11.6 µM]	-7.3%[11.6 µM]	?	-24.0%	-31.2*!
CNC1CCC(c2ccc(Cl)c(Cl)c2)c2ccccc21 (centres undefined)	3.5%	-12.2%	.	.	1.7
O=C(NCCn1cc(SCc2ccc(F)cc2)c2ccccc21)c1cccs1	-4.9%	7.94µM*[quencher]	?	-15.5%	.
CSCC[C@@H]1NC(=O)C/C=C\[C@@H](C)COC(=O)[C@@H](C)COC1=O	2.7%[11.6 µM]	-3.0%[11.6 µM]	-5.0%[11.5 µM]	.	2.6
COc1cc(C(O)CO)ccc1O (centres undefined)	-1.6%	-2.3%	-3.1%	4.7%	.
Cc1cccc(CNc2ncnc3ccc(-c4cccc(NS(C)(=O)=O)c4)cc23)c1	17.8µM*	?	?	.	-9.0
Cc1ccc(S(=O)(=O)NN2Cc3ccccc3C2=N)cc1	3.5%	2.8%	3.0%	-6.1%	-2.3
COc1cc(/C=C2/SC(=O)NC2=O)ccc1Oc1ccc([N+](=O)[O-])cc1[N+](=O)[O-]	-7.3%	?	15.8µM*	-17.4%	5.0
COc1cc(/C=N/N=C(/N)c2nonc2N)cc(Br)c1OCc1cccc(C)c1	28.2µM*	?	?	-9.7%	-4.2
CC[C@@H]1C(c2cccc(C)c2)=NN(c2ccccc2)[C@H]1C(=O)N1CCOC1=O	17.2%[81.3 µM]	?	-9.6%[81.4 µM]	?	-3.1
COc1cc(/C=C2/C(C)=C(C#N)c3nc(N)c(C#N)c(C)c32)ccc1OCC(=O)O	?	?	14.1µM*	-22.0%	-14.9
c1ccc(COc2ccc(Nc3ncnc4nc[nH]c34)cc2)cc1	18.1%	14.1µM*[quencher]	?	-14.4%	0.8
Cc1ccc(-n2sc3ccccc3c2=O)cc1S(=O)(=O)N1CCCCC1	31.6µM*	-18.8%	15.8µM*	-19.0%	2.6
Nc1nonc1OCCN1CCN(c2ccc([N+](=O)[O-])c3cccnc23)CC1	-0.9%	?	17.8µM*	-9.1%	-5.9
O=C(O)COc1ccc(/C=C/c2ccc3cccc([N+](=O)[O-])c3n2)cc1	9.8%	-16.3%	7.94µM*	-10.9%	-0.6
N#CC(C#N)=C(N)/C(C#N)=C/c1cc(O)c(O)c(O)c1	?	?	11.2µM*	-25.8%	.
N#CC1=C2SCN(c3ccccc3)CN2C(=O)CC1c1ccccc1Cl (centres undefined)	?	-28.0%	31.6µM*	-4.8%	-11.4
CCC(C)c1ccc(OCC(=O)Nc2cccc(-c3nc4ncccc4o3)c2)cc1 (centres undefined)	-8.0%	?	?	-18.6%	.
CCN1CCN(c2ccc(N=Cc3ccc(O)cc3O)cc2)CC1	?	?	15.8µM*	-14.3%	-4.2
CC(=O)Nc1ccc(S(=O)(=O)NC2(C(F)(F)F)C(=O)Nc3c2c(=O)[nH]c(=O)n3-c2ccc(C)cc2)cc1 (centres undefined)	-8.6%	-2.9%	3.1%	-17.8%	.
CC(=O)C1=C(C)NC(SCC(=O)c2ccc(Cl)c(Cl)c2)=C(C#N)C1c1ccco1 (centres undefined)	0.6%	-9.8%	5.5%	?	-1.6
CCCCCCCCNC(=O)c1cnsn1	6.1%	6.4%	2.3%	-24.4%	2.2
COc1cc(S(=O)(=O)Nc2ccc(C)cc2)ccc1N=Cc1c(C)c(C#N)c(=O)n(C)c1O	?	-27.1%	?	?	-4.7
COc1ccc(CNc2nc(=S)[nH]c3cc(OC)c(OC)cc23)cc1	.	.	.	-24.8%	-1.4
COc1ccccc1CNC(=O)Cc1c(C)c2cc3c(C)coc3c(C)c2oc1=O	-2.9%	-5.4%	-4.2%	-21.6%	.
CCN1CCN(c2cc(C)c3cc(NC(=O)c4ccc(C)c(C)c4)ccc3n2)CC1	.	.	.	-21.7%	1.4
COC(=O)c1c(NS(=O)(=O)c2ccccc2)csc1C	-3.0%	-23.1%	-14.0%	1.0%	-33.9*
